According to the supplement of paper PMC6089552:
Where “and” joins values, the source holds several entries; their conditions need not be identical. Equal values may be shown once. The campaign covered roughly 3,200 compounds. About 300 (9.4%) showed activity. The list comes from a sample in which actives are over-represented; it also holds similar structures and randomly drawn compounds.

System: A673/TR/shEF
Assay: cell viability (LOESS-normalised, relative to median of negative controls) (log2 ratio); higher = more viable cells (less compound effect), active = hit call of the paper (over 3 MAD below the median)
Settings: treatment time: 72 h
Method in brief: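 A673/TR/shEF Ewing sarcoma cells were plated at 1,500 per well in 384-well plates and cultured with or without doxycycline, added 24 h before compounds, to induce EWS-FLI1 shRNA knockdown. Library compounds at two or more concentrations, alongside DMSO controls, were applied for three days. Cell viability was measured by CellTiter-Glo luminescence on an Envision reader. Readings were LOESS-corrected per plate, divided by the median of negative controls and log2-transformed, and hits were wells lying at least three median absolute deviations from the median of all screened wells.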

[1] = 0.25 µM, library screen: screen1, EWS-FLI1 expression: high (no doxycycline)
[2] = 0.25 µM, library screen: screen1, EWS-FLI1 expression: low (doxycycline-induced shRNA knockdown)
[3] = 2.5 µM, library screen: screen1, EWS-FLI1 expression: high (no doxycycline)
[4] = 2.5 µM, library screen: screen1, EWS-FLI1 expression: low (doxycycline-induced shRNA knockdown)
[5] = 0.103 µM, library screen: screen3, EWS-FLI1 expression: high (no doxycycline)
[6] = 0.103 µM, library screen: screen3, EWS-FLI1 expression: low (doxycycline-induced shRNA knockdown)
[7] = 0.25 µM, library screen: screen2, EWS-FLI1 expression: high (no doxycycline)
[8] = 0.25 µM, library screen: screen2, EWS-FLI1 expression: low (doxycycline-induced shRNA knockdown)
[9] = 0.308 µM, library screen: screen3, EWS-FLI1 expression: high (no doxycycline)
[10] = 0.308 µM, library screen: screen3, EWS-FLI1 expression: low (doxycycline-induced shRNA knockdown)
[11] = 0.926 µM, library screen: screen3, EWS-FLI1 expression: high (no doxycycline)
[12] = 0.926 µM, library screen: screen3, EWS-FLI1 expression: low (doxycycline-induced shRNA knockdown)
[13] = 2.5 µM, library screen: screen2, EWS-FLI1 expression: high (no doxycycline)
[14] = 2.5 µM, library screen: screen2, EWS-FLI1 expression: low (doxycycline-induced shRNA knockdown)
[15] = 2.8 µM, library screen: screen3, EWS-FLI1 expression: high (no doxycycline)
[16] = 2.8 µM, library screen: screen3, EWS-FLI1 expression: low (doxycycline-induced shRNA knockdown)
[17] = 8.3 µM, library screen: screen3, EWS-FLI1 expression: high (no doxycycline)
[18] = 8.3 µM, library screen: screen3, EWS-FLI1 expression: low (doxycycline-induced shRNA knockdown)
[19] = 25 µM, library screen: screen3, EWS-FLI1 expression: high (no doxycycline)
[20] = 25 µM, library screen: screen3, EWS-FLI1 expression: low (doxycycline-induced shRNA knockdown)
[21] = 0.025 µM, library screen: screen1, EWS-FLI1 expression: high (no doxycycline)
[22] = 0.025 µM, library screen: screen1, EWS-FLI1 expression: low (doxycycline-induced shRNA knockdown)
[23] = 25 µM, library screen: screen1, EWS-FLI1 expression: high (no doxycycline)
[24] = 25 µM, library screen: screen1, EWS-FLI1 expression: low (doxycycline-induced shRNA knockdown)

Measured: cell viability (log2)

CCC(N)C(O)c1ccc(O)c(O)c1 (stereo not given)
inactive: [1] 0.161 | [2] 0.0223 | [3] 0.0883 | [4] 0.0282

C[C@]12CC[C@H](O)CC1=CC[C@@H]1[C@@H]2CC[C@]2(C)C(=O)CC[C@@H]12
inactive: [5] -0.0409 | [6] 0.0562 | [1] 0.164 | [2] 0.131 | [7] 0.133 | [8] 0.0866 | [9] 0.0564 | [10] 0.076 | [11] -0.013 | [12] 0.0349 | [3] 0.137 | [4] 0.104 | [13] 0.173 | [14] 0.152 | [15] 0.0481 | [16] 0.0405 | [17] 0.0125 | [18] 0.0569 | [19] -0.0287 | [20] -0.0258

CCC(C)C(=O)O[C@@H]1C[C@@]2(C)[C@H](c3ccoc3)OC(=O)CC23OC2(C)OC14C1(C)[C@@H](CC(=O)OC)C5(C)CC1(O)C(O)([C@@H](OC(C)=O)C43O2)[C@H]5OC(=O)C1(C)OC1C (stereo not given in full)
inactive: [1] 0.0892 | [2] 0.0664 | [3] 0.0941 | [4] 0.178

O=C(O)COc1cc(Cl)c(Cl)cc1Cl
inactive: [1] 0.0712 | [2] 0.0603 | [3] 0.0828 | [4] 0.0118

c1ccc2c3c([nH]c2c1)CNCC3
inactive: [1] 0.101 | [2] 0.0693 | [3] 0.2 | [4] 0.0982

FC(F)(F)c1cccc(N2CCNCC2)c1
inactive: [1] 0.112 | [2] 0.0689 | [3] 0.176 | [4] 0.0985

CN1C2CCC1CC(OC(c1ccccc1)c1ccc(Cl)cc1)C2 (stereo not given)
inactive: [7] 0.142 | [8] 0.124 | [13] 0.232 | [14] 0.111

CC(C)CC(NC(=O)C(Cc1ccccc1)NC(=O)CNC(=O)CNC(=O)C(N)Cc1ccc(O)cc1)C(=O)O (stereo not given)
inactive: [1] 0.0697 | [2] 0.0904 | [3] 0.0902 | [4] 0.179

Cc1c2ccncc2c(C)c2c1[nH]c1ccccc12
inactive: [7] 0.0843 | [8] 0.00884 | [14] -0.00745
active: [13] -0.136

Cc1nccc2c1[nH]c1ccccc12
inactive: [1] 0.0742 | [2] 0.0176 | [7] 0.227 | [8] 0.0311 | [3] 0.126 | [4] 0.136 | [13] 0.107 | [14] 0.0839

c1ccc2c(c1)[nH]c1cnccc12
inactive: [1] 0.0149 | [2] -0.0111 | [3] 0.101 | [4] 0.0791

Cc1ccccc1O
inactive: [1] 0.162 | [2] 0.0964 | [3] 0.189 | [4] 0.175

COC(C)(C)CCCC(C)C/C=C/C(C)=C/C(=O)OC(C)C (stereo not given)
inactive: [1] -0.00169 | [2] 0.0238 | [3] 0.116 | [4] 0.0204

c1ccc2nc(N3CCNCC3)ccc2c1
inactive: [1] 0.0719 | [2] 0.0592 | [7] 0.196 | [8] 0.0365 | [3] 0.0383 | [4] 0.12 | [13] 0.14 | [14] 0.00635

c1ccc2c(N3CCNCC3)cccc2c1
inactive: [7] 0.144 | [8] -0.113
active: [13] -0.803 | [14] -0.746

COc1ccccc1N1CCNCC1
inactive: [1] 0.0547 | [2] 0.0205 | [7] 0.228 | [8] 0.0463 | [3] 0.105 | [4] 0.112 | [13] 0.201 | [14] 0.0929

C[C@]12Cc3cn4c(nc3C=C1CCC1C2CC[C@@]2(C)[C@H]1CC[C@@]2(O)C#N)nc1ccccc14 (stereo not given in full)
inactive: [7] 0.119 | [8] 0.112 | [13] 0.295 | [14] 0.0843

Cc1[nH]c2ccccc2c1CN(C)C
inactive: [1] 0.0738 | [2] 0.0842 | [3] 0.116 | [4] 0.138

NC(C(=O)O)c1cc(=O)[nH]o1 (stereo not given)
inactive: [7] 0.0457 | [8] -0.00138 | [13] 0.0296 | [14] 0.048

C=C1C([C@]2(C)C(CC(=O)OC)[C@@](C)(COC(C)=O)OC(=O)C[C@@H]2OC(C)=O)[C@@H](OC=O)[C@H](OC(=O)C(OC(C)=O)C(C)CC)[C@@]2(C)[C@H](c3ccoc3)CC(=O)C12O (stereo not given in full)
inactive: [1] 0.0373 | [2] -0.0517 | [3] 0.0516 | [4] -0.0237

C/C(O)=C(\C#N)C(=O)Nc1cc(Br)ccc1Br
inactive: [21] 0.198 | [22] -0.0693 | [1] 0.124 | [2] -0.0251 | [7] 0.133 | [8] 0.0965 | [4] -0.0427 | [13] 0.0403 | [14] 0.0594 | [24] -0.00927
active: [3] -0.396 | [23] -0.451

COc1cc2ccc(=O)oc2c2ccoc12
inactive: [1] 0.222 | [2] 0.132 | [3] 0.248 | [4] 0.164

CCN(CC)C(=O)NC1C=C2c3cccc4[nH]cc(c34)CC2N(C)C1 (stereo not given)
inactive: [7] 0.194 | [8] 0.105 | [13] 0.116 | [14] 0.101

O=[N+]([O-])c1ccc(O[C@@H]2O[C@H](CO)[C@@H](O)[C@H](O)[C@H]2F)c([N+](=O)[O-])c1
inactive: [7] 0.132 | [8] 0.00815 | [13] 0.0628 | [14] 0.111

COc1c2c(cc3c1OCO3)[C@]13C=C[C@H](OC)C[C@H]1N(C2)CC3O (stereo not given in full)
inactive: [1] 0.0348 | [2] 0.0745 | [3] 0.0133 | [4] 0.0521

COP(=S)(OC)SCn1nnc2ccccc2c1=O
inactive: [5] -0.0814 | [6] 0.0283 | [1] -0.0615 | [2] 0.0291 | [9] -0.0468 | [10] 0.0348 | [11] -0.0952 | [12] 0.162 | [3] 0.00869 | [4] 0.101 | [15] -0.136 | [16] 0.125 | [18] 0.196 | [20] 0.00265
active: [17] -0.267 | [19] -0.422

CNC(=O)CSP(=S)(OC)OC
inactive: [1] 0.102 | [2] 0.0684 | [3] 0.15 | [4] 0.0982

CCCN1CCc2cccc3c2[C@H]1Cc1ccc(O)c(O)c1-3
inactive: [7] 0.161 | [8] 0.0862 | [13] 0.178 | [14] 0.107

CC(C)=CCOc1c2occc2cc2ccc(=O)oc12
inactive: [1] 0.059 | [2] 0.0156 | [3] 0.0916 | [4] -0.0403

Clc1ccc(C(c2ccc(Cl)cc2)C(Cl)(Cl)Cl)cc1
inactive: [1] 0.0479 | [2] 0.0234 | [3] 0.0726 | [4] 0.147

CN(C)C(=S)SSC(=S)N(C)C
active: [1] -2.91 | [2] -2.1 | [3] -2.99 | [4] -2.02

C[C@]12CC[C@@H](O)C[C@@H]1CC[C@@H]1[C@@H]2CC[C@]2(C)[C@@H](O)CC[C@@H]12
inactive: [7] 0.0177 | [8] 0.137 | [13] 0.141 | [14] 0.0662

COS(C)(=O)=O
inactive: [1] 0.0621 | [2] 0.0487 | [3] 0.0611 | [4] -0.0183

O=P(O)(O)Cc1ccccc1
active: [3] -0.281 | [4] -0.453 | [23] -0.356 | [24] -1.06
inactive: [21] 0.115 | [22] -0.0367 | [1] 0.209 | [2] -0.089

CC12CCC3C(CC=C4CC(OS(=O)(=O)O)CCC43C)C1CCC2=O (stereo not given)
inactive: [7] 0.0737 | [8] -0.00205 | [13] 0.0312 | [14] 0.0129

CCC1(O)CC(OC2CC(N(C)C)C(O)C(C)O2)c2c(cc3c(c2O)C(=O)c2c(O)cccc2C3=O)C1C(=O)OC (stereo not given)
active: [13] -0.409 | [14] -0.0756 | 25 µM, library screen: screen2, EWS-FLI1 expression: high (no doxycycline) -4.23 | 25 µM, library screen: screen2, EWS-FLI1 expression: low (doxycycline-induced shRNA knockdown) -3.71
inactive: 0.025 µM, library screen: screen2, EWS-FLI1 expression: high (no doxycycline) -0.0129 | 0.025 µM, library screen: screen2, EWS-FLI1 expression: low (doxycycline-induced shRNA knockdown) 0.0193 | [7] 0.135 | [8] -0.0369

CC[C@@]1(O)C[C@H](OC2C[C@@H](N(C)C)C(O)C(C)O2)c2c(cc3c(c2O)C(=O)c2c(O)ccc(O)c2C3=O)[C@H]1C(=O)OC (stereo not given in full)
active: [3] -0.221
inactive: [1] 0.0817 | [2] 0.158 | [4] 0.00788

CC[C@@]1(O)C[C@H](O[C@H]2C[C@H](N(C)C)[C@H](O)[C@H](C)O2)c2c(cc3c(c2O)C(=O)c2c(O)cccc2C3=O)[C@H]1C(=O)OC
inactive: [1] 0.0584 and -0.0862 | [2] -0.00295 and 0.0558
active: [3] -1.99 and -0.594 | [4] -0.405 and -0.193

Cc1o[nH]c(=O)c1CC(N)C(=O)O (stereo not given)
inactive: [7] 0.115 | [8] 0.0119 | [13] 0.0854 | [14] 0.0272

COc1ccc2c3c1O[C@H]1C(=O)CC[C@@]4(O)C(C2)N(CC2CC2)CCC314 (stereo not given in full)
inactive: [7] 0.143 | [8] 0.0949 | [13] -0.028 | [14] 0.00345

C[C@]12CCC3C(CC[C@H]4C[C@@H](Cl)CC[C@]34C)C1CCC2=O (stereo not given in full)
inactive: [1] 0.0861 | [2] 0.0822 | [3] 0.109 | [4] 0.0908
